Test results reported in PubChem BioAssay (NCI).
Compounds without any hit were thinned out: in the full panel of roughly 79,000, 15% have a hit. The source made the active and inactive calls. No stated cut-off is given here; in the data, active means growth inhibition above about 70%; inactive means the rest.

test: NCI Yeast Anticancer Drug Screen. Data for the mec2-1 strain (AID 157); details: S. cerevisiae mec2-1 strain, at 50.0 µM, active compounds read high
Procedure: Growth inhibition of yeast strains with defined genetic alterations is measured as a screen for potential anti-cancer activity. Selected strains with alterations in DNA damage repair or cell cycle control were exposed to compounds and growth inhibition was measured relative to vehicle treated controls. The strain used in this assay is mec2-1

SMILES | growth inhibition
c1cc[n+](CCNCC[n+]2ccccc2)cc1 | -7.75% (inactive)
COc1ccc(-c2nc3ccccc3c(=S)n2OC(C)=O)cc1 | 77.2% (active)
O=C1c2ccccc2C(=O)N1/N=C/c1cc(Br)ccc1O | -4.35% (inactive)
COc1ccc2nc(N/N=C/c3ccc(C)s3)cc(C)c2c1 | -1.75% (inactive)
C[Si]1(C)N[Si](C)(C)N[Si](C)(C)N1 | -19.6% (inactive)
NS(=O)(=O)c1ccc(NC(=O)/C=C/C(=O)O)cc1 | -10.4% (inactive)
CC(C)=CCc1cc(C2COc3cc4c(c(O)c3C2=O)C=CC(C)(C)O4)c(O)cc1O (stereo not given) | 93% (active)
CC1=NN(c2ccccc2)C(=O)C1C(=O)c1ccccc1 (stereo not given) | -3.65% (inactive)
NC(=O)CC1OC(=O)Cc2cc3c(c(O)c21)C(=O)c1c(O)cccc1C3=O (stereo not given) | 3.55% (inactive)
COc1ccc(-c2cc(=O)c3ccc(O)cc3o2)cc1 | -13.3% (inactive)
CCCCCCCC/C=C\CCCCCCCCOC(N)=O | -26.8% (inactive)
COc1cc(/C=N/N2CCCCC2)cc(OC)c1OC | -16.6% (inactive)
COC(=O)CCNCc1ccccc1 | -41.6% (inactive)
CC(/C=N/N1C(=O)c2ccccc2C1=O)c1ccccc1 (stereo not given) | -11.6% (inactive)
COC(=O)c1ccc2oc(=O)cc(C)c2c1O | -7.75% (inactive)
Cn1c2c(c3ccccc3c1=O)C(=O)c1ccccc1-2 | -14.2% (inactive)
O=C(/C=C/c1ccccc1)Nc1ccccc1 | -21% (inactive)
O=C(/C=N/O)Nc1cc(Cl)ccc1Cl | 15.4% (inactive)
O=C(O)c1cc(C(=O)O)cc([N+](=O)[O-])c1 | -5.9% (inactive)
COc1ccc(-c2cc(=O)c3c(C)cc(O)cc3o2)cc1 | -16.1% (inactive)

SMILES | growth inhibition
CC1CC(C(=O)OC2OC(COC3OC(CO)C(OC4OC(C)C(O)C(O)C4O)C(O)C3O)C(O)C(O)C2O)C2CCC3(C)C(=CCC4(C)C3CCC3C(C)(CO)C(O)C(O)CC34C)C2C1C (stereo not given) | 68.1% (inactive)
N#CC(=S)Nc1ccc(F)cc1 | 26.1% (inactive)
COc1ccc(/C(C#N)=C2C=C(Cl)/C(=N/O)C=C/2Cl)cc1 | -7.45% (inactive)
ClCCCC1(CCCCl)OCCO1 | -25.1% (inactive)
Cc1ccc2c(sc(-c3ccc4c(c3)sc(-c3ccc5c(c3)sc(-c3ccc(N(C)C)cc3)[n+]5C)[n+]4C)[n+]2C)c1S(=O)(=O)O (tested in a mixture with another compound) | 22.3% (inactive)
N/C(Cc1ccc(N)cc1)=N\O | -13.6% (inactive)
O=C1CCC2CN3CCc4c([nH]c5ccccc45)C3CC2C1 (stereo not given) | 14.4% (inactive)
COc1ccc(-c2cc(=O)c3c(O)cccc3o2)cc1 | -37.1% (inactive)
COc1cc(/C=C2\CN(C)C(=O)C2=O)ccc1O | -27.2% (inactive)
CC(=O)NS(=O)(=O)c1ccc2sc(C)nc2c1 | -22.6% (inactive)
CC(C)=CC(O)C/C(C)=C/CC/C(C)=C/CCC1(C)C(CCCO)/C(=C(/C)C=O)CCC1(C)O (stereo not given) | 4.75% (inactive)
CNC(=S)c1nnsc1N | -0.8% (inactive)
COc1cc2c(cc1O)C(Cc1ccc(OC)c(OC)c1)N(C)CC2 (stereo not given) | 0.85% (inactive)
O[C@H]1[C@H](O)[C@@H](Cn2nnc(-c3ccccc3)c2-c2ccccc2)OCO[C@@H]1Cn1nnc(-c2ccccc2)c1-c1ccccc1 | 31% (inactive)
Cn1cnc2c(=O)[nH]c(=O)[nH]c21 | -10.9% (inactive)
C=C1C(=O)O[C@@H]2C[C@@]3(C)CC(=O)C=C(C)[C@@H]3C[C@H]12 | -7.15% (inactive)
Cc1ccc(NC(=S)NCCO)cc1 | -41.8% (inactive)
O=Cc1ccc2c(c1Cl)C(=O)c1ccccc1C2=O | 43.2% (inactive)
CC1(C)Oc2ccc3c(=O)cc(-c4ccc(F)cc4)oc3c2C1C(=O)O (stereo not given) | -16.6% (inactive)
CC(O)Cn1cnc2c1c(=O)n(C)c(=O)n2C (stereo not given) | -42.8% (inactive)
